Results reported in PubChem BioAssay.
Activity calls are given as the source filed them.

Experiments:
[1] = small molecules captured by biotinylated probe aFSTL3 – biochemical, small-molecule microarray, fluorescence 635/667, stem cell growth factor project, primary screen (AID 1064); conditions: higher = more signal;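 note: measures binding of the biotinylated anti-FSTL3 antibody to printed compounds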
[2] = binders from COS7 lysate, DM2A8 probe, primary screen, torsin A project, cell lysate, small-molecule microarray, fluorescence 635/667 (AID 1065); conditions: higher = more signal, COS7 lysate expressing mutant human TOR1A
[3] = small molecules captured by biotinylated probe aFGF2 – biochemical, small-molecule microarray, fluorescence 635/667, stem cell growth factor project, primary screen (AID 1067); conditions: higher = more signal;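 note: measures binding of biotinylated aFGF2 protein to printed compounds on slides; z-score merges feature fluorescence and signal-to-noise across triplicate slides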
[4] = small molecules captured by biotinylated probe aFGF10 – biochemical, small-molecule microarray, fluorescence 635/667, stem cell growth factor project, primary screen (AID 1071); conditions: higher = more signal;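 note: score merges 667 nm spot intensity and signal to noise from triplicate slides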
[5] = target: Neurogenic locus notch homolog protein 2 (Homo sapiens) (UniProt Q04721); assay: small molecules binding Notch2 protein – biochemical, small-molecule microarray, 635 nm fluorescence, stem cell growth factors, primary screen (AID 1073); conditions: higher = more signal
[6] = target: Pro-neuregulin-1, membrane-bound isoform (Homo sapiens) (UniProt Q02297); assay: small molecules binding neuregulin-1 protein – biochemical, small-molecule microarray, fluorescence 635/667, psychiatric disease protein project, primary screen (AID 1075); conditions: NRG1 binding, 635 nm fluorescence, higher = more signal;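 note: score combines 667 nm spot fluorescence with signal to noise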
Chain of Pro-neuregulin-1, membrane-bound isoform (Homo sapiens) (Q02297 whole entry, looked up, the tested form may be a part, canonical isoform): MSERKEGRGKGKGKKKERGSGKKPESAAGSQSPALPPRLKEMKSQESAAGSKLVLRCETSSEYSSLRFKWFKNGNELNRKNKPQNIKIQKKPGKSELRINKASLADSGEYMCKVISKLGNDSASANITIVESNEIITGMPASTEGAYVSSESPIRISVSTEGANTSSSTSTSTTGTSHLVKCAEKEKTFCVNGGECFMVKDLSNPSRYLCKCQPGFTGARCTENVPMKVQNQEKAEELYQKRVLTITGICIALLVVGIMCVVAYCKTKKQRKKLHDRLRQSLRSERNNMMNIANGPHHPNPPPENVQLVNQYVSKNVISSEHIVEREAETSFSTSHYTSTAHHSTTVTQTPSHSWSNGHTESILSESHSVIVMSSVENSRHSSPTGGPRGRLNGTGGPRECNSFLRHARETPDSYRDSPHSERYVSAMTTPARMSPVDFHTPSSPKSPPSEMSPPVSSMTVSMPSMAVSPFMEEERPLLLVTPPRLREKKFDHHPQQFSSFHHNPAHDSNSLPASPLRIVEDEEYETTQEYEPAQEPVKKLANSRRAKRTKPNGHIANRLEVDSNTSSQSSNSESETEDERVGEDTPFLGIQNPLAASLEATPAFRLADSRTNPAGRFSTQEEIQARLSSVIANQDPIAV

[7] = system: Neuregulin-1 EGF-like domain; assay: small molecules binding NRG1 EGF domain – biochemical, small-molecule microarray, 635 nm fluorescence, primary screen (AID 1081); conditions: higher = more signal;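 note: binding of the protein to compounds printed on small-molecule microarray slides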
[8] = FRG1 expression reporter modulators in myotubes – cell-based, C2C12 myotubes, firefly/Renilla luciferase, luminescence, FRG1 inhibition for FSHD, primary screen (AID 1084); conditions: FRG1 promoter luciferase, higher = more signal, called active from +8 up or from −8 down
[9] = small molecules captured by biotinylated probe aFST – biochemical, small-molecule microarray, fluorescence 635/667, stem cell growth factor project, primary screen (AID 1086); conditions: higher = more signal;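 note: score merges 667 nm fluorescence with signal-to-noise of each printed compound spot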
[10] = binders of probe aHhip on microarray, primary screen, stem cell growth factor project, biochemical, small-molecule microarray, fluorescence 635/667 (AID 1087); conditions: higher = more signal;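 note: score merges spot fluorescence at 667nm with spot signal to noise ratio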
[11] = system: PRMT1 (protein arginine N-methyltransferase 1); assay: small molecules binding arginine methyltransferase PRMT1 – biochemical, small-molecule microarray, 635 nm fluorescence, primary screen (AID 1088); conditions: higher = more signal;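 note: binding of Prmt1 protein to compounds spotted on small-molecule microarray slides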
[12] = growth effects on S. cerevisiae YJM789 – YJM789 clinical isolate, OD600, 24 h, basal, primary screen (AID 1089); conditions: higher = more signal, called active from +8 up or from −8 down;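 note: growth of clinical yeast isolate S. cerevisiae YJM 789 seeded 1000 cells per well; test concentration not given here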
[13] = S. pombe growth modifiers, basal conditions – strain 972, OD600, 24 h, no modulator, primary screen (AID 1090);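 note: basal condition with compound alone and no growth modifier present; test concentration not given here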; conditions: S. pombe 972 growth, higher = more signal, called active from +8 up or from −8 down
[14] = budding yeast growth modifiers under rapamycin – strain BY4716, OD600, 96 h, primary screen (AID 1091); note: test concentration not given here; conditions: S. cerevisiae BY4716 + rapamycin, higher = more signal, called active from +8 up or from −8 down
[15] = target: Torsin-1A-interacting protein 2 (Homo sapiens) (UniProt Q8NFQ8); assay: small molecules binding lysate-expressed LULL1 – cell lysate, human LULL1 lysate, 635/667 nm fluorescence, primary screen (AID 1092); conditions: small-molecule microarray, hLULL1 lysate binding, 635 nm fluorescence; higher = more signal;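 note: probe is lysate of COS7 cells overexpressing human LULL1; score merges per-feature 667 nm fluorescence with signal-to-noise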
Chain of Torsin-1A-interacting protein 2 (Homo sapiens) (Q8NFQ8 whole entry, looked up): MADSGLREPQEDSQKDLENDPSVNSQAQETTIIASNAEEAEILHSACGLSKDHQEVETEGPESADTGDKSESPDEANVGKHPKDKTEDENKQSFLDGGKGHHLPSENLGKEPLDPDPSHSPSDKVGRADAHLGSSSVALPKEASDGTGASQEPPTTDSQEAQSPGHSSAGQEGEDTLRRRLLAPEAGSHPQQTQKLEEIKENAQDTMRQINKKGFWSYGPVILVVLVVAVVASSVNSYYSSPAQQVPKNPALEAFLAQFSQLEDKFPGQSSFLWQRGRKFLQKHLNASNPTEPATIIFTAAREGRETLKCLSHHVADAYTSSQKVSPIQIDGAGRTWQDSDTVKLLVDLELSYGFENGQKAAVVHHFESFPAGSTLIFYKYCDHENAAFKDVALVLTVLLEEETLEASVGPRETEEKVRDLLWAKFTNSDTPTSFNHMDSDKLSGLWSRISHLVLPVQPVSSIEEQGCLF

[16] = optical density change of DRC41 E. coli – strain DRC41, OD650, 24 h, E. coli filamentation project, primary screen (AID 1093);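 note: MC1000 strain lacking acrAB efflux and sulA so SOS filamentation is blocked; test concentration not given here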; conditions: E. coli DRC41 growth, higher = more signal, called active from +8 up or from −8 down
[17] = probe aLefty2 binding to arrayed compounds – biochemical, biotinylated probe, 635/667 nm fluorescence, primary screen (AID 1094); conditions: small-molecule microarray, higher = more signal;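 note: score merges spot fluorescence near 667 nm with spot signal-to-noise ratio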
[18] = system: Noggin (protein binding on small-molecule microarray); assay: small molecules binding Noggin protein – biochemical, 635/667 nm fluorescence, primary screen (AID 1095); conditions: 635 nm fluorescence, higher = more signal;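 note: score merges 667 nm feature fluorescence with signal to noise over triplicate slides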
[19] = target: Neurogenic locus notch homolog protein 3 (Homo sapiens) (UniProt Q9UM47); assay: small molecules binding NOTCH3 protein – biochemical, 635/667 nm fluorescence, primary screen (AID 1096); conditions: small-molecule microarray, 635 nm fluorescence, higher = more signal
Chain of Neurogenic locus notch homolog protein 3 (Homo sapiens) (Q9UM47 whole entry, looked up): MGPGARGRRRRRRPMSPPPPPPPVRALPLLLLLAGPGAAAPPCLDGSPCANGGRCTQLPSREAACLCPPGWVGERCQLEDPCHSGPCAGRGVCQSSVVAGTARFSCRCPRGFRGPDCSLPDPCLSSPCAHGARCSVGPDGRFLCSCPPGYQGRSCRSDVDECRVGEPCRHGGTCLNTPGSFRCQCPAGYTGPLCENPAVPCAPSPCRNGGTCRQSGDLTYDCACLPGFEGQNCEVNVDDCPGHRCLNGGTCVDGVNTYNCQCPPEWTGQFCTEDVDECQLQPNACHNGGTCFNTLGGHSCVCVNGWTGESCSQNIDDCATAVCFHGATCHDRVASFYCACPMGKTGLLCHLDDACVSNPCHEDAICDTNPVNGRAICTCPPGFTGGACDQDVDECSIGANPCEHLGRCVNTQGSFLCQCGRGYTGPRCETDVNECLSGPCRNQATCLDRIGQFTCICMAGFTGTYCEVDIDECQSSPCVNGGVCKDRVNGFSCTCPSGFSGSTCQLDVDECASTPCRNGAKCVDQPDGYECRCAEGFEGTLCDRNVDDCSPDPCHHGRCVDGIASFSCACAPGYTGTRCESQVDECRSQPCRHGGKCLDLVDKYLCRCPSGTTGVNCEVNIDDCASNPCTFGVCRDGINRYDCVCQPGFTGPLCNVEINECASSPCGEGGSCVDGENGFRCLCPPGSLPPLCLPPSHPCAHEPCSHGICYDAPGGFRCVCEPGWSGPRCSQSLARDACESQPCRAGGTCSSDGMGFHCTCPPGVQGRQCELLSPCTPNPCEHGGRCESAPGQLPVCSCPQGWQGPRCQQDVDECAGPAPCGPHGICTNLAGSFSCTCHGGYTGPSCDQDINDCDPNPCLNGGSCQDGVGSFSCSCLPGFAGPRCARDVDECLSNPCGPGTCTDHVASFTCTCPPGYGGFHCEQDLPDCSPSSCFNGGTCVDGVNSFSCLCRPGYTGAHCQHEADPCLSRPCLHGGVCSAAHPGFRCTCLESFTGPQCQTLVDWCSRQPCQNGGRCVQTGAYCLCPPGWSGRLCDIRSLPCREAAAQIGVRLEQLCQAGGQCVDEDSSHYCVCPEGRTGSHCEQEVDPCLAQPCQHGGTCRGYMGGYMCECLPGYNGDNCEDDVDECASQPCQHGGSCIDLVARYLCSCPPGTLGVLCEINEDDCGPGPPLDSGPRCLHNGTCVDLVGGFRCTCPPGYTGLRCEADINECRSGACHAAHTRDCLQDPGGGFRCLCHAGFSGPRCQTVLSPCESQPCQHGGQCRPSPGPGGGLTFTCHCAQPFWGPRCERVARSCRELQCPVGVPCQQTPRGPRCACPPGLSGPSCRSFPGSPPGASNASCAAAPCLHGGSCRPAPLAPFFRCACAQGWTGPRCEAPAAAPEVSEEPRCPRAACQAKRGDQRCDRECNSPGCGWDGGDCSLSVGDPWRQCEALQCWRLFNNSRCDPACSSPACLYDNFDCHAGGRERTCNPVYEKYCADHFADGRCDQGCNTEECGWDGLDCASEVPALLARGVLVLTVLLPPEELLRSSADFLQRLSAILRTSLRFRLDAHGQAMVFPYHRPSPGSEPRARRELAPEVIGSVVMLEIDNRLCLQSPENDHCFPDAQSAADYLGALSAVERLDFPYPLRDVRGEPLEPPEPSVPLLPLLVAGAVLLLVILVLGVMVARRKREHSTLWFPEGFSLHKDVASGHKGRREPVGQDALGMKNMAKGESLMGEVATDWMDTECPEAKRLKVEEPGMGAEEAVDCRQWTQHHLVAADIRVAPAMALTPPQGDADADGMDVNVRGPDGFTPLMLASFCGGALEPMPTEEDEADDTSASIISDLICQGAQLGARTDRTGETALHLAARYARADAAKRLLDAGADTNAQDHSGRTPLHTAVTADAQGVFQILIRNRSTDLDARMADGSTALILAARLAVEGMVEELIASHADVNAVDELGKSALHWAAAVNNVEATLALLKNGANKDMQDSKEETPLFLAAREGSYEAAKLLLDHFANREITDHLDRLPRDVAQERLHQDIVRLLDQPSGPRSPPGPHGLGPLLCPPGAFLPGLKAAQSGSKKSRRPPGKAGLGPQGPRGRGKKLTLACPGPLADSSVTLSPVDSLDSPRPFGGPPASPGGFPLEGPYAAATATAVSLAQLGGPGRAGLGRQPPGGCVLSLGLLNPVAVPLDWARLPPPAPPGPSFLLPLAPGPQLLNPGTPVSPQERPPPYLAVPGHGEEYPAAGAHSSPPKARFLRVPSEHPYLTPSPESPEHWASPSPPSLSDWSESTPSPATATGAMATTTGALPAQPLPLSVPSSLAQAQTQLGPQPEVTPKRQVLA

[20] = probe aEGFR binding to arrayed compounds – biochemical, biotinylated probe, 635/667 nm fluorescence, primary screen (AID 1097); conditions: small-molecule microarray, higher = more signal;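 note: probe is a biotinylated anti-EGFR antibody binding compounds printed on slides; score combines fluorescence near 667 nm and signal to noise of each spot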

SMILES | composite z-score [1] | composite z-score [2] | composite z-score [3] | composite z-score [4] | composite z-score [5] | composite z-score [6] | composite z-score [7] | z-score [8] | composite z-score [9] | composite z-score [10] | composite z-score [11] | z-score [12] | z-score [13] | z-score [14] | composite z-score [15] | z-score [16] | composite z-score [17] | composite z-score [18] | composite z-score [19] | composite z-score [20]
COC(=O)[C@@]1(Cc2ccccc2)N=C(c2ccc(OCCCO)cc2)O[C@H]1c1ccccc1CN=[N+]=[N-] | 0.261 | 0.0296 | -0.0529 | 0.0585 | 0.33 | 1.02 | 0.666 | -2.6 (inactive) | 0.226 | -0.41 | 1.55 | -0.605 (inactive) | -0.129 (inactive) | 29.9 (active) | 2.27 | 1.62 (inactive) | -0.0747 | 1.05 | 0.129 | 0.0267
CCCCC(O)C1C=CC2C(=O)N(c3ccccc3)C(=O)C2N1Nc1ccc(C#N)cc1 (stereo not given) | 0.805 | -0.472 | -0.074 | 0.226 | 1.27 | 1.9 | 1.41 | 0.662 (inactive) | 0.941 | -0.112 | 0.771 | 0.243 (inactive) | 0.634 (inactive) | 1.64 (inactive) | 3.14 | -1.11 (inactive) | 0.444 | -0.358 | 0.473 | 0.247
COCCOC(=O)N1C(=O)[C@@]2(c3cc(C#CCC(C(=O)OC)C(=O)OC)ccc31)[C@H](C(=O)Nc1nc3ccccc3s1)[C@H]1C(=O)O[C@H](c3ccccc3)[C@H](c3ccccc3)N1[C@@H]2c1ccc(O)cc1 | -0.566 | 0.304 | 0.412 | 0.742 | 1.45 | 0.158 | 1.3 | 0.203 (inactive) | 0.805 | 0.314 | 1.53 | 1.42 (inactive) | 0.431 (inactive) | 1.16 (inactive) | 2.51 | 0.28 (inactive) | 0.0085 | 0.92 | 1.04 | 0.107
